# Laboratory results published in the supplement of paper PMC8728848.
# The entries come from a sample that favours the strongest signals as a whole.
# B1: CBM40 CPF071 (Clostridium perfringens) (protein)
# chain: MAHHHHHHVGTGSNDDDDKSPDPMLSSLGEYKDINLESSNASNITYDLEKYKNLDEGTIVVRFNSKDSKIQSLLGISNSKTKNGYFNFYVTNSRVGFELRNQKNEGNTQNGTENLVHMYKDVALNDGDNTVALKIEKNKGYKLFLNGKMIKEVKDTNTKFLNNIENLDSAFIGKTNRYGQSNEYNFKGNIGFMNIYNEPLGDDYLLSKTGETK
# Legend:
# Assay in all cases: glycan array binding signal (z-score within array); higher = stronger binding
# Conditions in all cases: glycan notation: IUPAC condensed, linker removed
# [1] = biological target: Neu5Ac(a2-3)Gal(b1-3)GalNAc(b1-4)[Neu5Ac(a2-8)Neu5Ac(a2-3)]Gal(b1-4)Glc
# In short: (§1)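 Arrays were curated from the Consortium for Functional Glycomics database, 3228 in total, and kept only where the protein sequence was available. Binding is expressed as a within-array Z-score. This score was averaged across arrays of the same protein sequence at different concentrations or buffers and across linkers, and negative values can be read as non-binding.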
# [2] = biological target: Neu5Ac(a2-3)Gal(b1-3)GlcNAc
# In short: as §1
# [3] = biological target: Neu5Ac(a2-3)Gal(b1-3)GlcNAc(b1-2)[Neu5Ac(a2-3)Gal(b1-3)GlcNAc(b1-4)]Man(a1-6)[Neu5Ac(a2-3)Gal(b1-3)GlcNAc(b1-2)Man(a1-3)]Man(b1-4)GlcNAc(b1-4)GlcNAc
# In short: as §1
# [4] = biological target: Neu5Ac(a2-3)Gal(b1-3)GlcNAc(b1-3)Gal(b1-4)GlcNAc
# In short: as §1
# [5] = biological target: Neu5Ac(a2-3)Gal(b1-3)[Fuc(a1-4)]GlcNAc
# In short: as §1
# [6] = biological target: Neu5Ac(a2-3)Gal(b1-3)[Fuc(a1-4)]GlcNAc(b1-3)Gal(b1-3)[Fuc(a1-4)]GlcNAc
# In short: as §1
# [7] = biological target: Neu5Ac(a2-3)Gal(b1-3)[Fuc(a1-4)]GlcNAc(b1-3)Gal(b1-4)[Fuc(a1-3)]GlcNAc
# In short: as §1
# [8] = biological target: Neu5Ac(a2-3)Gal(b1-3)]Neu5Ac(a2-3)Gal(b1-4)]GlcNAc
# In short: as §1
# [9] = biological target: Neu5Ac(a2-3)Gal(b1-4)GlcNAc(b1-2)Man(a1-3)[Neu5Ac(a2-3)Gal(b1-4)GlcNAc(b1-2)Man(a1-6)]Man(b1-4)GlcNAc(b1-4)GlcNAc
# In short: as §1
# [10] = biological target: Neu5Ac(a2-3)Gal(b1-4)GlcNAc(b1-3)Gal(b1-4)GlcNAc
# In short: as §1
# [11] = biological target: Neu5Ac(a2-3)Gal(b1-4)GlcNAc6S
# In short: as §1
# [12] = biological target: Neu5Ac(a2-3)Gal(b1-4)[Fuc(a1-3)]GlcNAc(b1-3)Gal
# In short: as §1
# [13] = biological target: Neu5Ac(a2-3)Gal6S(b1-4)GlcNAc
# In short: as §1
# [14] = biological target: Neu5Ac(a2-3)Gal6S(b1-4)[Fuc(a1-3)]GlcNAc
# In short: as §1
# [15] = biological target: Neu5Ac(a2-3)GalNAc(b1-4)GlcNAc
# In short: as §1
# [16] = biological target: Neu5Ac(a2-6)Gal(b1-4)GlcNAc(b1-3)Gal(b1-4)GlcNAc(b1-6)[Gal(b1-3)]GalNAc
# In short: as §1
# [17] = biological target: Neu5Ac(a2-6)Gal(b1-4)GlcNAc(b1-6)[Gal(b1-3)GlcNAc(b1-3)]Gal(b1-4)Glc
# In short: as §1
# Neu5Ac(a2-8)Neu5Ac = biological target: Neu5Ac(a2-8)Neu5Ac
# In short: as §1
# [18] = biological target: Neu5Ac(a2-8)Neu5Ac(a2-3)Gal(b1-3)GalNAc(b1-4)[Neu5Ac(a2-3)]Gal(b1-4)Glc
# In short: as §1
# [19] = biological target: Neu5Ac(a2-8)Neu5Ac(a2-8)Neu5Ac
# In short: as §1
# [20] = biological target: Neu5Ac(a2-8)Neu5Ac(a2-8)Neu5Ac(a2-8)Neu5Ac(a2-3)[GalNAc(b1-4)]Gal(b1-4)Glc
# In short: as §1
# [21] = biological target: Neu5Gc(a2-3)Gal(b1-4)GlcNAc(b1-3)Gal(b1-4)GlcNAc(b1-2)Man(a1-3)[Neu5Gc(a2-3)Gal(b1-4)GlcNAc(b1-3)Gal(b1-4)GlcNAc(b1-2)Man(a1-6)]Man(b1-4)GlcNAc(b1-4)GlcNAc
# In short: as §1
# [22] = biological target: Neu5Gc(a2-6)Gal(b1-4)GlcNAc
# In short: as §1
binder,measurement,setting,value
B1,glycan array binding signal (z-score),[1],-0.469
same,glycan array binding signal (z-score),[2],0.994
same,glycan array binding signal (z-score),[3],2.77
same,glycan array binding signal (z-score),[4],-0.328
same,glycan array binding signal (z-score),[5],2.38
same,glycan array binding signal (z-score),[6],0.256
same,glycan array binding signal (z-score),[7],1.09
same,glycan array binding signal (z-score),[8],10.7
same,glycan array binding signal (z-score),[9],-0.305
same,glycan array binding signal (z-score),[10],1.96
same,glycan array binding signal (z-score),[11],5.07
same,glycan array binding signal (z-score),[12],1.97
same,glycan array binding signal (z-score),[13],16.3
same,glycan array binding signal (z-score),[14],5.09
same,glycan array binding signal (z-score),[15],0.216
same,glycan array binding signal (z-score),[16],0.025
same,glycan array binding signal (z-score),[17],-0.069
same,glycan array binding signal (z-score),Neu5Ac(a2-8)Neu5Ac,0.538
same,glycan array binding signal (z-score),[18],-0.205
same,glycan array binding signal (z-score),[19],-0.128
same,glycan array binding signal (z-score),[20],-0.358
same,glycan array binding signal (z-score),[21],2.46
same,glycan array binding signal (z-score),[22],-0.336
